Shown is part of a subset that was picked to be rich in hits.
IDE exosite inh: exo-site inhibitors of human insulin-degrading enzyme. P14735. purified IDE, FL-6b probe fluorescence polarization; stronger effect = lower value. z-score at 20 µM. actives 6.3% (n = 17,000);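 active means z-score of -3 or lower, meaning strong loss of probe binding signal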;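 further: His-tagged human IDE residues 42-1019 made in E. coli with 30 nM FL-6b probe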
* = called active by the depositor; ! = repeats disagree.

SMILES	IDE exosite inh
Cc1ccc(-c2ccc(C3[C@H]4CNC[C@@H]3N4S(=O)(=O)c3ccccc3)cc2)cc1 (stereo partly specified)	4.97
OC[C@@H]1[C@@H](c2ccc(/C=C/c3ccccc3)cc2)[C@H]2CN(Cc3ccncc3)CCCCN12	-5.15*
O=C(CC1CC1)N1CC(=O)N2[C@H](CO)[C@@H](c3ccc(C#Cc4cccc(F)c4)cc3)[C@@H]2C1	-2.12
CN(C)C(=O)c1cccc(-c2ccc(C3[C@H]4CNC[C@@H]3N4Cc3cc(-c4ccccc4)on3)cc2)c1 (stereo partly specified)	2.35
COc1cccc(NC(=O)N2CC(=O)N3[C@H](CO)[C@H](c4ccc(Br)cc4)[C@@H]3C2)c1	2.08
CN(C)CC(=O)N1[C@H](CO)[C@H](c2ccccc2-c2ccc(C(=O)N(C)C)cc2)[C@@H]1C#N	-0.393
CN1CCCCN2[C@H](CO)[C@H](c3ccc(C#Cc4ccccc4F)cc3)[C@H]2C1	-4.48*
COc1cccc(-c2ccc([C@@H]3[C@H]4CN(C(=O)c5ccc(F)cc5)CCCCN4[C@H]3CO)cc2)c1	0.86
N#C[C@@H]1[C@@H](c2ccc(C#Cc3ccccc3F)cc2)[C@@H](CO)N1C(=O)C1CCCCC1	2.9
C[C@@H]1CN([C@H](C)CO)C(=O)CCCn2cc(nn2)CO[C@@H]1CN(C)S(=O)(=O)c1ccc(-n2cccn2)cc1	-0.533
C/C=C/c1ccc([C@H]2[C@@H](CO)N(C(C)=O)[C@@H]2CNC(=O)c2ccccc2)cc1	-0.43
O=C1NCCOCc2cn(nn2)CC[C@H]1Cc1ccc(F)cc1	-1.06
CNC[C@H]1Oc2ncc(-c3cncnc3)cc2C(=O)N([C@H](C)CO)C[C@@H]1C	-1.89
CCCC#Cc1ccc([C@H]2[C@H](CO)N3CCCCN(C(=O)NC4CCCC4)C[C@@H]23)cc1	-8.2*
CC(=O)N(C[C@H]1N[C@H](CO)[C@H]1c1ccc(-c2ccc(F)cc2)cc1)C(C)C	2.82
C[C@H](CO)N1C[C@H](C)[C@@H](CN(C)S(=O)(=O)c2ccccc2)OCCCC[C@H](C)Oc2ccc(NC(=O)Nc3ccc4c(c3)OCO4)cc2C1=O	1.24
OC[C@H]1[C@H](c2ccc(C#CC3(O)CCCC3)cc2)[C@@H]2CN(Cc3cccnc3)CCCCN12	-0.383
CCC(=O)N1[C@H](CO)[C@@H](c2ccccc2)[C@@H]1CN(CC)C(=O)NC1CCCC1	1.7
CC(C)NC(=O)N1CCCCN2[C@H](CO)[C@H](c3ccc(C#Cc4ccccc4F)cc3)[C@H]2C1	-4.49*
CN1CCCCN2[C@H](CO)[C@@H](c3ccc(C#CC4(O)CCCC4)cc3)[C@H]2C1	3.32
O=C(Cc1ccccc1)N1CC(=O)N2[C@@H](CO)[C@H](c3ccc(C#CCc4ccccc4)cc3)[C@@H]2C1	-1.33
C/C=C/c1ccc([C@H]2[C@@H](CO)N(S(C)(=O)=O)[C@@H]2CN(CC)C(C)=O)cc1	0.534
CCCNC(=O)Nc1ccc2c(c1)OC[C@@H](C)N(Cc1cncnc1)C[C@@H](C)[C@H](OC)CN(C)C2=O	-1.16
Cc1cccc(-c2ccc([C@@H]3[C@H](CO)N4CCCCN(S(=O)(=O)c5ccccc5F)C[C@@H]34)cc2)c1	-22.1*
CN1C(=O)c2cc(NC(=O)Nc3ccccc3Cl)ccc2OC[C@@H]2O[C@H](CC(=O)NCCCN3CCOCC3)CC[C@H]21	-1.54
SMILES	IDE exosite inh
COc1cccc(C#Cc2ccc([C@@H]3[C@@H](C#N)N(C(=O)C4CCC4)[C@@H]3CO)cc2)c1	4.17
CO[C@H]1CC[C@H]2CCN(C)C(=O)CCCN(C)C(=O)c3cc(C#N)ccc3OC[C@H]1O2	0.194
COc1ccccc1-c1ccc([C@@H]2[C@@H](CO)N3CCCCN(S(=O)(=O)c4cn(C)cn4)C[C@@H]23)cc1	-15.1*
C/C=C/c1ccc([C@H]2[C@H](CO)N3C(=O)CN(C(=O)c4ccc(F)cc4)C[C@@H]23)cc1	2.38
C/C=C/c1ccc(C2[C@@H]3CN(S(=O)(=O)c4ccccc4)C[C@H]2N3)cc1 (stereo partly specified)	0.064
O=C(Cc1ccccc1)N1CC(=O)N2[C@@H](CO)[C@@H](c3ccc(C#Cc4ccccc4)cc3)[C@@H]2C1	0.822
COc1ccc(S(=O)(=O)Nc2ccc3c(c2)CC(=O)N([C@@H](C)CO)C[C@H](C)[C@@H](CN(C)C(=O)Nc2c(C)noc2C)O3)cc1	1.53
C[C@H](CO)N1C[C@H](C)[C@H](CN(C)C(=O)Nc2ccc3c(c2)OCO3)OCc2ccccc2-c2c(n(C)c3ccccc23)C1=O	0.169
N#C[C@@H]1[C@H](c2ccc(C#Cc3ccccc3F)cc2)[C@H](CO)N1C(=O)c1cccnc1	-1.67
COCC(=O)N1CC(=O)N2[C@@H](CO)[C@@H](c3ccc(-c4ccccc4F)cc3)[C@@H]2C1	-1.07
O=C(CC1CC1)N1CC(=O)N2[C@H](C1)[C@H](c1ccc(C#Cc3ccccc3)cc1)[C@@H]2CO	-15.9*
COCC(=O)N1CCCCN2[C@H](CO)[C@@H](c3ccc(C#Cc4ccccc4)cc3)[C@H]2C1	-7.15*
CC(C)C#Cc1ccc([C@@H]2[C@@H](CO)N(C(=O)C3CCOCC3)[C@H]2C#N)cc1	0.183
Cc1ccc(-c2ccc([C@@H]3[C@@H](CO)N4C(=O)CN(C(=O)c5ccncc5)C[C@@H]34)cc2)cc1	1.97
COc1ccc(-c2ccc([C@H]3[C@@H](CO)N4C(=O)CN(C(=O)C5CCCC5)C[C@H]34)cc2)cc1	-7.68*
COc1cccc(S(=O)(=O)N2CC[C@@H]3[C@@H](CO)Nc4ccc(C#Cc5cccnc5)cc4[C@@H]32)c1	1.66
COc1cccc(C#Cc2ccc([C@@H]3[C@@H](CO)N(C(=O)c4ccccn4)[C@H]3C#N)cc2)c1	-0.51
COCC#Cc1ccc([C@H]2[C@@H](CO)N3CCCCN(C(=O)COC)C[C@@H]23)cc1	4.08
COc1ccc2c3c([nH]c2c1)[C@@H](CO)N(C(C)=O)CC31CCN(C(C)=O)CC1	1.15
O=C(c1ccncc1)N1CC(=O)N2[C@H](CO)[C@@H](c3ccc(-c4cccnc4)cc3)[C@@H]2C1	0.551
Cc1ccc(-c2ccc([C@H]3[C@H]4CN(C(=O)c5ccncc5)CC(=O)N4[C@H]3CO)cc2)cc1	0.401
COc1cccc(-c2ccc([C@H]3[C@@H](CO)N4CCCCN(S(=O)(=O)c5cccs5)C[C@H]34)cc2)c1	0.914
N#C[C@H]1[C@H](c2ccc(C#Cc3ccccc3F)cc2)[C@@H](CO)N1C(=O)C1CCC1	3.66
O=C(NC1CCCC1)N1CCCCN2[C@H](C1)[C@H](c1ccc(-c3ccccc3)cc1)[C@@H]2CO	-2.13
N#C[C@H]1[C@H](c2ccccc2-c2ccccc2)[C@@H](CO)N1C(=O)Cc1ccncc1	1.52
OC[C@H]1[C@H](c2ccc(/C=C/c3ccccc3)cc2)[C@H]2CN(Cc3cccnc3)CCCCN21	-1.86
COc1ccccc1S(=O)(=O)N1[C@@H]2CNC[C@H]1C2c1ccc(-c2ccncc2)cc1 (stereo partly specified)	0.193
CN(C)CC(=O)N1[C@H](CO)[C@H](c2ccccc2-c2ccccc2F)[C@@H]1C#N	-0.507

Compound activity (PubChem)
